Data published in the supplement of paper PMC10849652.
About 7,900 targets were measured; listed, in parts, are those with a hit and a random draw of the rest. About 0.6% of all pairs of compound and target were hits.

Tests used:
Assay in all cases: log2 fold change, soluble protein after heating vs DMSO (PISA); higher = thermal stabilisation; K562 cells, 10 uM, 30 min; active = over 0.2 and 3.5 SD of the protein, either way, in both replicates (recomputed)
saracatinib = compound: CN1CCN(CCOc2cc(OC3CCOCC3)c3c(Nc4c(Cl)ccc5c4OCO5)ncnc3c2)CC1 [saracatinib]
In short: (§1)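 K562 cells at 2×10^6 cells/mL were given 10 μM compound for 30 min. Aliquots then went through 3 min of heating across 48°C-58°C, were pooled, and were extracted in PBS with 0.5% NP-40 at 4°C, and the supernatant after 21,000xg for 90 min was quantified by TMTpro 16plex LC-MS/MS with channel sums equalised. Thermal stability relative to control samples, from duplicates, is given as log2 fold change.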

sotrastaurin = compound: CN1CCN(c2nc(C3=C(c4c[nH]c5ccccc45)C(=O)NC3=O)c3ccccc3n2)CC1 [sotrastaurin]
In short: as §1

alvocidib = compound: CN1CC[C@H](c2c(O)cc(O)c3c(=O)cc(-c4ccccc4Cl)oc23)[C@H](O)C1 [alvocidib]
In short: as §1

Tubastatin A = compound: CN1CCc2c(c3ccccc3n2Cc2ccc(C(=O)NO)cc2)C1 [Tubastatin A]
In short: as §1

[1] = compound: CNC(=O)C1=CC=CC=C1NC2=NC(=NC=C2Cl)NC3=C(C=C(C=C3)N4CCOCC4)OC
In short: as §1

defactinib = compound: CNC(=O)c1ccc(Nc2ncc(C(F)(F)F)c(NCc3nccnc3N(C)S(C)(=O)=O)n2)cc1 [defactinib]
In short: as §1

rucaparib = compound: CNCc1ccc(-c2[nH]c3cc(F)cc4c3c2CCNC4=O)cc1 [rucaparib]
In short: as §1

[2] = compound: CNc1nc(-c2ccc3c(N)n[nH]c3c2)cc(N2C[C@@H](C(=O)NC3CCCCC3)CC[C@H]2C)n1
In short: as §1

encorafenib = compound: COC(=O)N[C@@H](C)CNc1nccc(-c2cn(C(C)C)nc2-c2cc(Cl)cc(NS(C)(=O)=O)c2F)n1 [encorafenib]
In short: as §1

[3] = compound: COC(=O)[C@H](CCSC)NC(=O)C1=C(C=C(C=C1)NC[C@H](CS)N)C2=CC=CC=C2
In short: as §1

[4] = compound: COC1=CC=C(C=C1)CN2C=CC3=C2C=C(C=C3)C(=O)NO
In short: as §1

filanesib = compound: CON(C)C(=O)N1N=C(c2cc(F)ccc2F)S[C@@]1(CCCN)c1ccccc1 [filanesib]
In short: as §1

zotarolimus = compound: CO[C@H]1C[C@@H]2CC[C@@H](C)[C@@](O)(O2)C(=O)C(=O)N2CCCC[C@H]2C(=O)O[C@H]([C@H](C)C[C@@H]2CC[C@H](n3cnnn3)[C@H](OC)C2)CC(=O)[C@H](C)/C=C(\C)[C@@H](O)[C@@H](OC)C(=O)[C@H](C)C[C@H](C)/C=C/C=C/C=C/1C [zotarolimus]
In short: as §1

idasanutlin = compound: COc1cc(C(=O)O)ccc1NC(=O)[C@@H]1N[C@@H](CC(C)(C)C)[C@](C#N)(c2ccc(Cl)cc2F)[C@H]1c1cccc(Cl)c1F [idasanutlin]
In short: as §1

alisertib = compound: COc1cc(Nc2ncc3c(n2)-c2ccc(Cl)cc2C(c2c(F)cccc2OC)=NC3)ccc1C(=O)O [alisertib]
In short: as §1

[5] = compound: COc1cc2nc(-c3cc(F)ccc3O)nc(N[C@@H]3CNC[C@H]3C(C)(C)O)c2cc1OC
In short: as §1

gefitinib = compound: COc1cc2ncnc(Nc3ccc(F)c(Cl)c3)c2cc1OCCCN1CCOCC1 [gefitinib]
In short: as §1

[6] = compound: COc1cccc2cc(-c3nc([C@H]4CC[C@H](C(=O)O)CC4)n4ncnc(N)c34)[nH]c12
In short: as §1

lapatinib = compound: CS(=O)(=O)CCNCc1ccc(-c2ccc3ncnc(Nc4ccc(OCc5cccc(F)c5)c(Cl)c4)c3c2)o1 [lapatinib]
In short: as §1

pictilisib = compound: CS(=O)(=O)N1CCN(Cc2cc3nc(-c4cccc5[nH]ncc45)nc(N4CCOCC4)c3s2)CC1 [pictilisib]
In short: as §1

Measured: log2 fold change

RHEB (UniProt Q15382)
Sequence of UniProt Q15382 (Q15382 whole entry, looked up): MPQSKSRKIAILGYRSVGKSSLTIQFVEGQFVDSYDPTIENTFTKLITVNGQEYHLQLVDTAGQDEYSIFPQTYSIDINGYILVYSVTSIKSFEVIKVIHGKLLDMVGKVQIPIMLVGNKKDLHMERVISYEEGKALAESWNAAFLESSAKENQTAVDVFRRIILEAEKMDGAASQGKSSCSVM
inactive: saracatinib 0.047 | sotrastaurin 0.04 | alvocidib -0.008 | Tubastatin A -0.054 | [1] -0.032 | defactinib 0.002 | rucaparib -0.084 | [2] -0.011 | encorafenib 0.025 | [3] 0 | [4] -0.007 | filanesib -0.08 | zotarolimus 0.016 | idasanutlin -0.049 | alisertib -0.03 | [5] 0.032 | gefitinib 0.015 | [6] 0.057 | lapatinib 0.005 | pictilisib 0.029

RNF220 (UniProt Q5VTB9)
Sequence of UniProt Q5VTB9 (Q5VTB9 whole entry, looked up): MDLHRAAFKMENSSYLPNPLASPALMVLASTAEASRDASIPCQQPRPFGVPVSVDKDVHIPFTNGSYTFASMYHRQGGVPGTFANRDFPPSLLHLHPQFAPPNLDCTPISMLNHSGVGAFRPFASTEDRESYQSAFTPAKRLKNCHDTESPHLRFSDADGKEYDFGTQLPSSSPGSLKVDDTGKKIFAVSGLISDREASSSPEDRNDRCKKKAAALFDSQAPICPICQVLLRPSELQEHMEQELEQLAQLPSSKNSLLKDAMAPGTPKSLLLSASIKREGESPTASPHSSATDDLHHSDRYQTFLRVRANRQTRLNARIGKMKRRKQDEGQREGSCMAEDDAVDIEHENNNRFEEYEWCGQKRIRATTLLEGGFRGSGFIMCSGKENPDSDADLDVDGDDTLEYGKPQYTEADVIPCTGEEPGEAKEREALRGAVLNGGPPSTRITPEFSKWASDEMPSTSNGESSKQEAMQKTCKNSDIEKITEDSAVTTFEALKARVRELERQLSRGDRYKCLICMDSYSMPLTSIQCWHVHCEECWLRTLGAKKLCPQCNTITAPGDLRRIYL
inactive: saracatinib 0.012 | sotrastaurin 0.022 | alvocidib -0.066 | Tubastatin A 0.066 | [1] -0.008 | defactinib -0.059 | rucaparib -0.043 | [2] -0.038 | encorafenib 0.031 | [3] 0.015 | [4] -0.004 | filanesib 0.108 | zotarolimus 0.062 | idasanutlin -0.006 | alisertib -0.062 | [5] 0.047 | gefitinib -0.032 | [6] 0.002 | lapatinib -0.006 | pictilisib 0.068

RPS20 isoform 2 (UniProt P60866)
inactive: saracatinib -0.1 | sotrastaurin 0.019 | alvocidib 0.196 | Tubastatin A 0.054 | [1] 0.066 | defactinib 0.216 | rucaparib 0.093 | [2] -0.009 | encorafenib 0.041 | [3] 0.001 | [4] -0.086 | filanesib 0.085 | zotarolimus 0.019 | idasanutlin 0.047 | alisertib -0.018 | [5] -0.015 | gefitinib -0.036 | [6] -0.157 | lapatinib 0.108 | pictilisib -0.006

RAC3 (UniProt P60763)
inactive: saracatinib 0.036 | sotrastaurin 0.11 | alvocidib -0.042 | Tubastatin A -0.081 | [1] -0.064 | defactinib 0.011 | rucaparib -0.134 | [2] 0.085 | encorafenib -0.07 | [3] 0.027 | [4] 0.025 | filanesib 0.031 | zotarolimus 0.125 | idasanutlin 0.017 | alisertib -0.038 | [5] -0.067 | gefitinib 0.017 | [6] 0.026 | lapatinib 0.061 | pictilisib 0.071

RPS14 (UniProt P62263)
inactive: saracatinib 0.027 | sotrastaurin -0.003 | alvocidib 0.166 | Tubastatin A 0.123 | [1] 0.056 | defactinib 0.113 | rucaparib 0.107 | [2] 0.069 | encorafenib 0.013 | [3] -0.084 | [4] 0.034 | filanesib 0.046 | zotarolimus 0.028 | idasanutlin 0.062 | alisertib -0.209 | [5] -0.047 | gefitinib -0.048 | [6] -0.154 | lapatinib 0.132 | pictilisib -0.321

SCAF11 (UniProt Q99590)
Sequence of UniProt Q99590 (Q99590 whole entry, looked up): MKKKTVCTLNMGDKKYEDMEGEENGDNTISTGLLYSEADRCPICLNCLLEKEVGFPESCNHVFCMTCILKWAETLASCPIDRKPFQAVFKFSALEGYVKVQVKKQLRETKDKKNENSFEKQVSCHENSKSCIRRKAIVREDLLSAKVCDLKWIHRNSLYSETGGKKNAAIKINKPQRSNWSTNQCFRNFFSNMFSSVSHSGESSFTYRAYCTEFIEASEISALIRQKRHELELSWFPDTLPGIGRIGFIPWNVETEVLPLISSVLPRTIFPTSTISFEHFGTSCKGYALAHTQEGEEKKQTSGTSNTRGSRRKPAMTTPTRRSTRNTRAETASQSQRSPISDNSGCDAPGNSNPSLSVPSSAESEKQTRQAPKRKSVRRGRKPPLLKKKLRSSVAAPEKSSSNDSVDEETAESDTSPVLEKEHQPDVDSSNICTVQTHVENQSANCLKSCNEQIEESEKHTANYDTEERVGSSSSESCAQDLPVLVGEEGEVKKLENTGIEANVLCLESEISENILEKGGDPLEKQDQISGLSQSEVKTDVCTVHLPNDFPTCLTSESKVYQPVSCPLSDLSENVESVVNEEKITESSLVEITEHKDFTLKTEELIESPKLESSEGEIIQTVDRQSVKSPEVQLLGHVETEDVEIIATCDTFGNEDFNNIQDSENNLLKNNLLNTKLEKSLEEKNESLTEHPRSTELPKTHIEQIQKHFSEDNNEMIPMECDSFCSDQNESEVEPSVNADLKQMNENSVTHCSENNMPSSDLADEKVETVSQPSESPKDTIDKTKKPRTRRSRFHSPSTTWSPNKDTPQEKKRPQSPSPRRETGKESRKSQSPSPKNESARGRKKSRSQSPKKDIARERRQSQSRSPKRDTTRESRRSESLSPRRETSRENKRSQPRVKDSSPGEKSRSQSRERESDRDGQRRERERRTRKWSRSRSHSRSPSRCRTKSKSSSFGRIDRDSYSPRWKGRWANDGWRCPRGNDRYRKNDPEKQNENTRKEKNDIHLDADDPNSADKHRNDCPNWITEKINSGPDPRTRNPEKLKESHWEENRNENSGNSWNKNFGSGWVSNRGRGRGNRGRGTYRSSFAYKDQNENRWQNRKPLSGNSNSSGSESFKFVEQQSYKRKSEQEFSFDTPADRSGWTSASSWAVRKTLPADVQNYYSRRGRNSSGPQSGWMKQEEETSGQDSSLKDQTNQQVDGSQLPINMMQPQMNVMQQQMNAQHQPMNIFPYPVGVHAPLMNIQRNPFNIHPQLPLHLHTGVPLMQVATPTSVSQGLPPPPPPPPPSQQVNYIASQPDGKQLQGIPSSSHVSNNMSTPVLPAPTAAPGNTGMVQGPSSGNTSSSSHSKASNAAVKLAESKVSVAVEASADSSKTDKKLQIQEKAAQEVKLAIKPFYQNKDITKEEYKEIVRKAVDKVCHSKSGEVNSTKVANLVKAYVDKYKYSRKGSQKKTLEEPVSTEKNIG
inactive: saracatinib 0.075 | sotrastaurin 0.227 | Tubastatin A -0.052 | [1] -0.077 | rucaparib 0.35 | [2] -0.052 | encorafenib 0.042 | [3] 0.188 | [4] 0.365 | filanesib 0.141 | zotarolimus -0.029 | idasanutlin 0.054 | alisertib -0.1 | [5] -0.028 | gefitinib -0.013 | [6] -0.071 | lapatinib 0.156 | pictilisib -0.382
active: alvocidib 1.25 | defactinib 0.579

RECQL (UniProt P46063)
Sequence of UniProt P46063 (P46063 whole entry, looked up): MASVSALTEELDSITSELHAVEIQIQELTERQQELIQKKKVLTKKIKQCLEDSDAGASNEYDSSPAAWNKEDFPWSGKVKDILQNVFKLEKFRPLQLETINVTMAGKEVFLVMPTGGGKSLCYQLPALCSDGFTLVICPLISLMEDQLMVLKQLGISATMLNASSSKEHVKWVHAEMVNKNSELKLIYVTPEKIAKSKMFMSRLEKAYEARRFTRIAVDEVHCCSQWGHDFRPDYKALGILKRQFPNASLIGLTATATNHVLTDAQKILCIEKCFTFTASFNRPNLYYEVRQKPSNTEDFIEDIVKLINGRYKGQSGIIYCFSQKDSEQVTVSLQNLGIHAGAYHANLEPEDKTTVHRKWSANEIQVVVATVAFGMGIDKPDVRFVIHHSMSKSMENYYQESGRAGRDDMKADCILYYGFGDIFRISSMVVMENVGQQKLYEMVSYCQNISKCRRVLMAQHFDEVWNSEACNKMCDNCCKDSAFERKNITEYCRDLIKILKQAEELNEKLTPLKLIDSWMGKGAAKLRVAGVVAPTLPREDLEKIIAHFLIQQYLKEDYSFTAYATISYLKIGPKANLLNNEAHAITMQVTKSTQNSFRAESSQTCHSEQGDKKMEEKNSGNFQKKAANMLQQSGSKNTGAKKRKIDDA
inactive: saracatinib 0.053 | sotrastaurin -0.012 | alvocidib -0.073 | Tubastatin A 0.021 | [1] 0.061 | defactinib -0.071 | rucaparib -0.002 | [2] -0.013 | encorafenib 0.026 | [3] -0.026 | [4] 0.022 | filanesib -0.091 | zotarolimus 0.035 | idasanutlin -0.056 | alisertib -0.061 | [5] -0.038 | gefitinib -0.004 | [6] 0.031 | lapatinib 0.043 | pictilisib 0.024

RBM12 (UniProt Q9NTZ6)
inactive: saracatinib -0.04 | sotrastaurin -0.12 | alvocidib -0.191 | Tubastatin A 0.074 | [1] 0.008 | defactinib -0.27 | rucaparib -0.109 | [2] -0.02 | encorafenib 0.061 | [3] -0.052 | [4] 0.112 | filanesib -0.033 | zotarolimus 0.021 | idasanutlin -0.039 | alisertib 0.023 | [5] -0.014 | gefitinib 0.032 | [6] 0.023 | lapatinib -0.012 | pictilisib -0.019

RHOXF2 (UniProt Q9BQY4)
Sequence of UniProt Q9BQY4 (Q9BQY4 whole entry, looked up): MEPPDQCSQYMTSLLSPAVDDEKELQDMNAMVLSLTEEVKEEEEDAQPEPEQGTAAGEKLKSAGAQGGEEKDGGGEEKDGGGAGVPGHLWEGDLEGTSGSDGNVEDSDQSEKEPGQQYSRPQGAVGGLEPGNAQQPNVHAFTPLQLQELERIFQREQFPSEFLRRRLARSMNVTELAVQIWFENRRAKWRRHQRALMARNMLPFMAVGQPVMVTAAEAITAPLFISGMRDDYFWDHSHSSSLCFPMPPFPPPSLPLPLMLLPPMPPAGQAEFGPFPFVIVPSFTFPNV
inactive: saracatinib 0.015 | sotrastaurin -0.002 | alvocidib 0.011 | Tubastatin A 0.042 | [1] -0.021 | defactinib 0.008 | rucaparib 0.09 | [2] -0.074 | encorafenib -0.018 | [3] 0.066 | [4] 0.017 | filanesib 0.013 | zotarolimus -0.039 | idasanutlin 0.02 | alisertib -0.068 | [5] -0.001 | gefitinib -0.021 | [6] 0.056 | lapatinib -0.028 | pictilisib 0.088

RBM22 (UniProt Q9NW64)
Sequence of UniProt Q9NW64 (Q9NW64 whole entry, looked up): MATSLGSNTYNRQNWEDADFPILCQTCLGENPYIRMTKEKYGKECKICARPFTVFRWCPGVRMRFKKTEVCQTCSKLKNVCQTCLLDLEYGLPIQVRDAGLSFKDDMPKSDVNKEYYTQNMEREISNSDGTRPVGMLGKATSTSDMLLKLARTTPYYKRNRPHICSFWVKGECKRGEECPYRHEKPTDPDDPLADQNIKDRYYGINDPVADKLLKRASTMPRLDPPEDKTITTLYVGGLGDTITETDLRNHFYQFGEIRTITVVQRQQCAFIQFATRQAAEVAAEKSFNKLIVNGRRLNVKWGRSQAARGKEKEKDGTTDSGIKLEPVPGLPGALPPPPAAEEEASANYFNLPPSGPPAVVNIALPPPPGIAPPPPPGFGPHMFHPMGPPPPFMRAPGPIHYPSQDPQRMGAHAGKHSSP
inactive: saracatinib 0.016 | sotrastaurin -0.013 | alvocidib 0.081 | Tubastatin A -0.065 | [1] -0.037 | defactinib -0.05 | rucaparib 0.04 | [2] -0.155 | encorafenib 0.036 | [3] 0.012 | [4] -0.105 | filanesib 0.096 | zotarolimus 0 | idasanutlin 0.056 | alisertib -0.002 | [5] 0.021 | gefitinib -0.058 | [6] 0.083 | lapatinib 0.036 | pictilisib -0.031

RNPS1 (UniProt Q15287)
inactive: saracatinib 0.036 | sotrastaurin 0.013 | alvocidib -0.016 | Tubastatin A 0.107 | [1] -0.243 | defactinib -0.067 | rucaparib 0.023 | [2] -0.026 | encorafenib -0.033 | [3] -0.019 | [4] 0.062 | filanesib 0.13 | zotarolimus -0.014 | idasanutlin 0.274 | alisertib 0.024 | [5] -0.073 | gefitinib 0.04 | [6] -0.005 | lapatinib 0.075 | pictilisib -0.001

RBM4 (UniProt Q9BWF3)
Sequence of UniProt Q9BWF3 (Q9BWF3 whole entry, looked up): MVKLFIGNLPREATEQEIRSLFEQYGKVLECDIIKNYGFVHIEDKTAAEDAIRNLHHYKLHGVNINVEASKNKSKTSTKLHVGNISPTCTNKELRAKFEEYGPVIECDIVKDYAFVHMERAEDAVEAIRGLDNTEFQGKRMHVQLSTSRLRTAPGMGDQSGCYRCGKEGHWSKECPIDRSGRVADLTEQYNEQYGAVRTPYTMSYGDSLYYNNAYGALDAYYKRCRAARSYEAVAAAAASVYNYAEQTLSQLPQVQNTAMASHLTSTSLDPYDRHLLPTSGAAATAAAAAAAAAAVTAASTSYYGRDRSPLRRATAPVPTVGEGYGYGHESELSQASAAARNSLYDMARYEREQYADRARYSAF
inactive: saracatinib 0.024 | sotrastaurin -0.1 | alvocidib -0.037 | Tubastatin A 0.017 | [1] -0.052 | defactinib -0.055 | rucaparib 0.157 | [2] -0.036 | encorafenib 0.063 | [3] 0.025 | [4] -0.071 | filanesib 0.065 | zotarolimus 0.035 | idasanutlin 0.051 | alisertib 0.038 | [5] -0.036 | gefitinib -0.04 | [6] -0.038 | lapatinib 0.024 | pictilisib 0.005

SDHAF2 (UniProt Q9NX18)
Sequence of UniProt Q9NX18 (Q9NX18 whole entry, looked up): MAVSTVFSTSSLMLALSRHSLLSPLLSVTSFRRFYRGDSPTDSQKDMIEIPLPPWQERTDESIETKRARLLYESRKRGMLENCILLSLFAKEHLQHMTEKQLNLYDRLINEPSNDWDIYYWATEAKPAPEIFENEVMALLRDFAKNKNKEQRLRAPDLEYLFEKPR
inactive: saracatinib 0.08 | sotrastaurin -0.035 | alvocidib -0.026 | Tubastatin A 0.037 | [1] 0.016 | defactinib -0.002 | rucaparib 0.115 | [2] -0.078 | encorafenib -0.003 | [3] 0.01 | [4] 0.063 | filanesib -0.03 | zotarolimus 0.068 | idasanutlin -0.085 | alisertib 0.02 | [5] -0.163 | gefitinib 0.09 | [6] 0.102 | lapatinib -0.013 | pictilisib 0.091

RAB9A (UniProt P51151)
Sequence of UniProt P51151 (P51151 whole entry, looked up): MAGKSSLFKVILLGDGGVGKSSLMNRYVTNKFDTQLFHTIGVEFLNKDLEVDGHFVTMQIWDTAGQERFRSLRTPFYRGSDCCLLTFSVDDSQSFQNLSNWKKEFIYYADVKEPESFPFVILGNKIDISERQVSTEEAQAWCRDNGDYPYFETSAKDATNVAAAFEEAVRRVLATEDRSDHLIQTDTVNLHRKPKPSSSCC
inactive: saracatinib 0.015 | sotrastaurin 0.02 | alvocidib -0.04 | Tubastatin A -0.018 | [1] -0.054 | defactinib 0 | rucaparib -0.017 | [2] -0.02 | encorafenib -0.012 | [3] -0.013 | [4] 0.022 | filanesib -0.074 | zotarolimus 0.024 | idasanutlin -0.026 | alisertib -0.021 | [5] 0.008 | gefitinib 0.015 | [6] 0.067 | lapatinib -0.026 | pictilisib -0.011

RAB33B (UniProt Q9H082)
Sequence of UniProt Q9H082 (Q9H082 whole entry, looked up): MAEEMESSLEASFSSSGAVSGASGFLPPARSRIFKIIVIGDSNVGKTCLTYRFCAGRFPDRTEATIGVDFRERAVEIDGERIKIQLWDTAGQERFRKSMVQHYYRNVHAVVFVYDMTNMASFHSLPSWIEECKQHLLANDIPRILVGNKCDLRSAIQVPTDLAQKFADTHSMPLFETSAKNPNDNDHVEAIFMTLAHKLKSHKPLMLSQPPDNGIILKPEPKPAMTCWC
inactive: saracatinib 0.158 | sotrastaurin 0.057 | alvocidib 0.038 | Tubastatin A 0.013 | [1] -0.01 | defactinib -0.005 | rucaparib 0.035 | [2] -0.031 | encorafenib 0 | [3] 0.032 | [4] -0.104 | filanesib -0.018 | zotarolimus -0.073 | idasanutlin 0.036 | alisertib 0.035 | [5] 0.039 | gefitinib 0.037 | [6] 0.087 | lapatinib 0.046 | pictilisib 0.106

SCAMP2 (UniProt O15127)
Sequence of UniProt O15127 (O15127 whole entry, looked up): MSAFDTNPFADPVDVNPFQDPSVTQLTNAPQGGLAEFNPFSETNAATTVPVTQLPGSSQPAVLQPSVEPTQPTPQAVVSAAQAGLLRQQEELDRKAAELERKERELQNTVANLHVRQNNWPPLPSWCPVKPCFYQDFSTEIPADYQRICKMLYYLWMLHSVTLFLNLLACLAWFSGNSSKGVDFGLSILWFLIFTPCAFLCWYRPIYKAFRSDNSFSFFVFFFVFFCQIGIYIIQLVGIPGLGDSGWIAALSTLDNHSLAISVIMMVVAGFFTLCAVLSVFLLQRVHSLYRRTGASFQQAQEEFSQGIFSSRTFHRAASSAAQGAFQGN
inactive: saracatinib 0.084 | sotrastaurin 0.096 | alvocidib -0.155 | Tubastatin A 0.019 | [1] 0.027 | defactinib -0.086 | rucaparib -0.321 | [2] 0.028 | encorafenib 0.349 | [3] 0.101 | filanesib 0.036 | zotarolimus 0.171 | idasanutlin -0.1 | alisertib -0.087 | [5] -0.035 | gefitinib 0.036 | [6] 0.042 | lapatinib 0.009 | pictilisib 0.199
